Sampled rows, rich in hits. Any-hit rate of the full collection: about 4.6%.
NLRP3 yeast inh = blocks the NALP3 inflammasome reconstituted in yeast. Yeast reconstituted NLRP3/ASC/caspase-1, beta-gal luminescence, 24 h. inhibition, % at 10 µM. hit rate 0.39% among 330,000;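 active = inhibition of 50% or more; inactive = inhibition below 50%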
tim10-1 inh = tim10-1 yeast growth inhibition; S. cerevisiae tim10-1 ts strain growth, BacTiter-Glo, 24 h; inhibition, % at 20 µM; hit rate 2.2% among 330,000; AID 463190;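 active = inhibition of at least 40%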;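 note: mutant grown at 25 °C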
SKKanGAS inh = inhibitors of SKKanGAS S. pyogenes growth in kanamycin (SK-promoter or general growth effect). BacTiter-Glo, 6 h. inhibition, % at 7.5 µM. hit rate 1.3% among 300,000. AID 1662;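 active = mean replicate score, as percent of positive control median, at least 50; inconclusive = mean below 50 but one replicate at or above 50; inactive = mean and every replicate below 50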;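 note: strain carries kanamycin resistance gene driven by streptokinase promoter and grows in 40 µg/ml kanamycin; loss of luminescence reflects streptokinase promoter inhibition or plain growth inhibition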
TIM10 inh = growth inhibitors of TIM10 yeast strain | S. cerevisiae TIM10 strain growth, BacTiter-Glo luminescence, 24 h | inhibition, % at 10 µM | hit rate 1.4% among 330,000;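 active = inhibition of 40% or more at the single tested concentration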;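 note: wild-type TIM10 isogenic control strain grown at permissive 25 °C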
PfHsp90 yeast 2 = inhibits growth of yeast expressing Plasmodium falciparum Hsp90; inhibition, % at 9.4 µM; S. cerevisiae expressing PfHsp90, BacTiter-Glo ATP, 48 h; yeast lacking PDR1 and PDR3 efflux regulators; hit rate 0.32% among 310,000;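 active = every replicate shows inhibition above about 80%, whatever the replicate mean, limit read from the data; inconclusive = mean inhibition reaches the set limit but some replicate falls short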
tim23-1 inh = tim23-1 yeast growth inhibition; hit rate 1.3% among 330,000; S. cerevisiae tim23-1 growth, BacTiter-Glo luminescence, 24 h; inhibition, % at 20 µM;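 active = growth inhibition of the mutant yeast at or above 50%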;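 note: temperature-sensitive mutant grown at 25 °C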
tim10 confirm = confirmation of TIM10 yeast growth inhibitors; inhibition, % at 10 µM; hit rate 63% among 4,600; S. cerevisiae tim10 strain growth, BacTiter-Glo luminescence, 24 h; shares compounds with TIM10 inh;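 active = inhibition of yeast growth at or above a set limit in either of two replicates at 10 µM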; note: this counterscreen used the strain with wild-type TIM10
Large screens that a line does not name were inactive (follow-up assays come after a bar, where shown).

O=C1NCCOC(=O)[C@H](Cc2ccc(F)cc2)C/C=C\C[C@H]1CC(=O)N(CCO)Cc1ccccc1	TIM10 inh 47 (no result: SKKanGAS inh) | tim10 confirm inactive
COc1cccc(C(=O)NC(=S)Nc2ccccc2N2CCCCC2)c1	SKKanGAS inh 65, TIM10 inh 41 | tim10 confirm inactive
CS(=O)(=O)c1nc(-c2ccccc2)cc(C(F)(F)F)n1	TIM10 inh 45 | tim10 confirm inactive
S=C(NCc1ccco1)Nc1cc(-c2ccccc2)[nH]n1	TIM10 inh 40 (no result: PfHsp90 yeast 2) | tim10 confirm inactive
COc1ccc(NC(=S)NCCc2ccc(Cl)cc2)c(OC)c1	TIM10 inh 41 | tim10 confirm inactive
CCOC(=O)N1CCN(C(=O)CSc2nc3c(cnn3-c3ccc(Cl)cc3)c(=O)[nH]2)CC1	none
O=C(Nc1ccccc1-c1ccccc1)C12CC3CC(CC(C3)C1)C2	TIM10 inh 50 | tim10 confirm 39
NC(=O)CC(NC(=O)c1cccc(Br)c1)c1ccc(NCCN2CCOCC2)c([N+](=O)[O-])c1 (stereo unspecified)	TIM10 inh 43 (no result: PfHsp90 yeast 2) | tim10 confirm inactive
O=C(COC(=O)c1ccc([N+](=O)[O-])o1)Nc1ccc(Br)cc1F	TIM10 inh 47 (no result: SKKanGAS inh, PfHsp90 yeast 2) | tim10 confirm 50
COc1ccc(OCc2cc(=O)c3ccc4c(c3o2)C=CC(C)(C)O4)cc1OC	none (no result: SKKanGAS inh)
COc1ccc(-c2nc(N)nc(C(F)(F)F)c2-c2cscn2)c(O)c1	none
CCOc1nc(Nc2ccc(OC)c(Cl)c2)nc(OCC)n1	none
Cc1ccc(C)c(N2CCN(C(=O)CCc3nc(-c4cccc(Cl)c4)no3)CC2)c1	none (no result: NLRP3 yeast inh, SKKanGAS inh)
C[C@H](CO)N1C[C@H](C)[C@@H](CN(C)Cc2ccc(Cl)c(Cl)c2)Oc2c(NC(=O)Cc3ccccc3)cccc2C1=O	none (no result: SKKanGAS inh)
Cc1ccc(C(=O)Nc2ccc(C(=O)N/N=C/c3c[nH]c4ccccc34)cc2)cc1	none
Fc1ccc(C2=Nc3cccc4cccc(c34)N2)cc1	TIM10 inh 44 | tim10 confirm inactive
Cc1[nH]c2ccccc2c1C(C#N)(C#N)C1C(=O)c2ccccc2C1=O	SKKanGAS inh 65, TIM10 inh 63 | tim10 confirm 78
CC(C)Cc1cc(C(=O)NCCCN2CCOCC2)no1	none
Nc1ccc(-n2cc(-c3ccccc3)[nH]c2=S)cc1	none
C=CCn1c(C(C)NC(=O)COC)nc2ccccc21 (stereo unspecified)	TIM10 inh 97 | tim10 confirm inactive
Cc1c(C(=O)NCCCN2CCCC2=O)oc2ccc(S(=O)(=O)N3CCOCC3)cc12	none (no result: SKKanGAS inh)
O=C(Nc1ccc2c(c1)oc1ccccc12)c1ccc2c(c1)OCO2	TIM10 inh 40 (no result: PfHsp90 yeast 2) | tim10 confirm inactive
CC(=O)c1ccc(-c2cc([C@H]3[C@H]4C=CC[C@@H](C)[C@@H]4C(=O)N3Cc3ccccc3)ccc2F)cc1	none
O=C(CN1CCN(c2ccccc2O)CC1)NNC(=O)c1ccc(Cl)cc1	none
COc1ccc(C(=O)Nc2nnc(C3=COCCO3)o2)cc1	none
Cc1ccc(C(=O)Cn2c(C(=O)/C=C/c3ccccc3)nc3ccccc32)cc1	TIM10 inh 43 (no result: PfHsp90 yeast 2) | tim10 confirm 33
CC12CCC(c3nnc(SCC(=O)Nc4cccc5ccccc45)nc31)C2(C)C (stereo unspecified)	TIM10 inh 46 | tim10 confirm inactive
CCCc1nc2oc3c(NCC(C)O)ncnc3c2c2c1CCCC2 (stereo unspecified)	TIM10 inh 41 (no result: PfHsp90 yeast 2) | tim10 confirm 45
C/C(CC(=O)Nc1ccc(Cl)c(C(F)(F)F)c1)=N\NC(=O)c1cccc(O)c1	none
COc1ccccc1NNC(=O)c1cc(C(C)(C)C)nn1Cc1ccccc1	none
Nc1nc2ccccc2n1/N=C/c1ccc2c(c1)OCO2	none (no result: PfHsp90 yeast 2)
Cc1ccnc(NS(=O)(=O)c2ccc(NC(=O)Cc3ccc(Br)cc3)cc2)n1	none
CCc1cccc(C)c1NC(=S)NCC1CCN(c2ccc(OC)cc2)C1 (stereo unspecified)	TIM10 inh 57 | tim10 confirm 59
CCCN(C(=O)Cn1ncc2c(=O)oc3ccccc3c21)c1cccc(C)c1	TIM10 inh 41 | tim10 confirm inactive
Cc1ccc(NC(=O)c2ccc3c(c2)OCCO3)cc1S(=O)(=O)Nc1cccc(Cl)c1	TIM10 inh 43 | tim10 confirm inactive
CCc1ccccc1NC(=S)NCC1CCN(c2ccc(OC)cc2)C1 (stereo unspecified)	TIM10 inh 40 | tim10 confirm 53
CC(=O)Cc1nsc(NC(=O)c2ccccc2Cl)n1	TIM10 inh 51 (no result: SKKanGAS inh) | tim10 confirm inactive
O=[N+]([O-])c1ccc(Sc2nc3ccccc3o2)c([N+](=O)[O-])c1	TIM10 inh 47 (no result: PfHsp90 yeast 2) | tim10 confirm 68
COc1ccc(CNC(=S)N/N=C/c2ccc(OC)c(OC)c2)cc1	TIM10 inh 40 | tim10 confirm inactive
Cc1ccc(C(=O)Nc2ccc(S(=O)(=O)N3CCc4ccccc4C3)cc2)o1	none
CN(C)c1ccc(/C=C(\C#N)C(=O)NCc2ccco2)cc1	none (no result: PfHsp90 yeast 2)
COc1ccc(CCN(C)C(=S)NC(=O)c2ccc(F)cc2Cl)cc1OC	TIM10 inh 45 | tim10 confirm inactive
COc1ccc(-c2cc(-c3ccccc3)c(C#N)c(=S)[nH]2)cc1	none
Cc1cccc(C(=O)Nc2nnc(Cc3ccccc3)s2)c1	none
CCC(C(=O)Nc1cccc(C(F)(F)F)c1)c1ccccc1 (stereo unspecified)	TIM10 inh 40 | tim10 confirm 47
CC(C)n1c(N2CCN(S(=O)(=O)c3cccc([N+](=O)[O-])c3)CC2)nc2ccccc21	TIM10 inh 41 | tim10 confirm 34
Cc1ccc(S(N)(=O)=O)cc1NC(=O)/C=C/c1ccc2c(c1)OCO2	none
COc1ccc(N2C(=O)CC(Sc3nc(C)cc(C)c3C#N)C2=O)cc1 (stereo unspecified)	TIM10 inh 42 | tim10 confirm 28
O=C(NCc1ccc2c(c1)OCO2)C(=O)NCC1OCCCN1S(=O)(=O)c1ccc(F)cc1 (stereo unspecified)	none
CCCOc1ccc(C(=O)Nc2ccc(S(=O)(=O)NC3=NCCCCC3)cc2)cc1	none (no result: PfHsp90 yeast 2)
COC(=O)c1c(NC(=O)COc2ccc(Cl)cc2)sc2c1CC(C)(C)NC2(C)C	SKKanGAS inh 68, TIM10 inh 46 | tim10 confirm inactive
COc1cccc(/C=N/NC(=O)CSc2ccccc2C)c1O	SKKanGAS inh inconclusive, TIM10 inh 43 | tim10 confirm 53
COc1ccc(-c2cc(C(=O)N3CCOCC3)c3cc(C)ccc3n2)cc1	none
Cc1cccc(C(=O)NCCNc2nc3cc(C)c(C)cc3cc2C)c1	TIM10 inh 45 | tim10 confirm 39
CCN1C(=O)/C(=C/c2ccc(C)s2)NC1=S	TIM10 inh 41 | tim10 confirm inactive
S=C(Nc1cccc(Cl)c1)NC1CCCCC1	none
Cc1ccc(NC(=O)c2nc[nH]c2C(=O)N[C@H](C)c2ccccc2)cc1	none (no result: SKKanGAS inh, PfHsp90 yeast 2)
O=C(COC(=O)COc1ccccc1)Nc1ccc(S(=O)(=O)N2CCOCC2)cc1	none (no result: PfHsp90 yeast 2)
COc1cccc2cc(/C(=N/O)c3ccccc3)oc12	TIM10 inh 55 | tim10 confirm 42

Bioassay records (PubChem BioAssay)
